IL-1B inflam inh – inhibitors of inflammasome signaling (IL-1 beta secretion) | THP-1 LPS/ATP IL-1B secretion, AlphaLISA, 16 h; stronger effect = lower value | activity change, % at 57.5 µM | 4.7% of 360,000 active | AID 743279; in the data active = activity change below about -50%; inconclusive = mostly about -30% to -49%
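THP-1 cells pretreated 1 hr with compounds (up to 57.5 uM final), then stimulated with LPS (250 ng/mL final) plus ATP (1.25 mM final); secreted IL-1B measured by AlphaLISA after 16 hr, decreased signal indicating inhibition.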
HT1080 IDH1KD tx – kills HT-1080 cells with IDH1 knockdown | 2% of 360,000 active | HT-1080 IDH1 knockdown viability, ATP luminescence, 48 h | Potency, µM (highest dose often 46.1 µM), for inactives: top-dose activity, negative = toxicity, actives largely listed as cytotoxic;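 also: potency is read from the fitted curve at half-maximal effect; 0% = DMSO wells and -100% = cell-free medium wells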
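% activity derives from luminescence (CellTiter-Glo), normalised to DMSO and no-cell wells. HT-1080-IDH1KD cells, 750/well, had 48 h compound exposure at 37 °C.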
HT1080-NT tox – kills 2HG-producing HT-1080-NT fibrosarcoma cells. HT-1080-NT fibrosarcoma viability, CellTiter-Glo ATP luminescence, 48 h. Potency, µM (highest dose often 46.1 µM), for inactives: at the highest dose activity, negative = less viability, hits mostly cytotoxic. 1.6% of 360,000 active. AID 686970;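 also: NT is the 2HG producing partner of a matched IDH1 knockdown line; potency is read from the fitted curve at half-maximal effect; 0% = DMSO-treated cells and -100% = media-only wells without cells; nearly all actives have a fitted effect of over 55% in size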
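Viability of the 2HG-overproducing fibrosarcoma line after 48 hours of compound exposure at 37 degrees C was determined by luminescence with CellTiter-Glo, and concentration-effect curves were then fitted and categorized.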
TDP1 cell CPT – DT40-hTDP1 cell growth loss with CPT; chicken DT40 Tdp1-/-;hTDP1 cells + 20 nM CPT, ATP luminescence, 48 h; Potency, µM (doses to about 46.2 µM), for inactives: at the top dose activity change, negative = growth inhibition, usual class: inhibitors; 12% of 420,000 active; also: potency is read from the fitted curve at half-maximal effect; nearly all actives have a fitted effect of over 55% in size
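Cell growth measured by CellTiter-Glo luminescence after a minimum 48 h, 37 C compound exposure with 20 nM CPT in Tdp1-knockout DT40 cells stably expressing hTDP1, seeded 400/well; qHTS titration format.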
DT40 TDP1 no CPT – qHTS for Inhibitors of human tyrosyl-DNA phosphodiesterase 1 (TDP1): qHTS in cells in absence of CPT | AID 686978, 2013 | Potency, µM (top dose mostly 46.2 µM), for the others: top-dose activity change, negative = growth inhibition, hits mostly inhibitors | DT40 Tdp1-/- hTDP1 cells, no CPT, ATP luminescence, 48 h | 15% of 420,000 active; also: potency is read from the fitted curve at half-maximal effect; nearly all actives have a fitted effect of over 55% in size
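Stably hTDP1-transfected Tdp1-null chicken DT40 cells were treated with library compounds minus camptothecin and grown for at least 48 hr at 37 °C, after which cellular ATP was quantified by luminescence.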
Numbers without * were called inactive; ? = inconclusive; nt = no result given. Shown are actives, neighbours in structure and some others; about 19% of the full set was active somewhere. Unless noted, calls follow the shape of the dose curve; as a rule, active = well fitted curve in the direction sought with a large enough effect; inconclusive = small, poorly fitted or top-dose-only effect, or another doubt; inactive = no such curve, though single readings can be large; an effect the other way counts as inactive or inconclusive. Unless noted, % is scaled to controls: 0 for no effect and ±100 for the full control effect.

SMILES | IL-1B inflam inh | HT1080 IDH1KD tx | HT1080-NT tox | TDP1 cell CPT | DT40 TDP1 no CPT
NC(=NCc1ccco1)NC(=O)c1ccccc1 | -6.7 | -8.6% | 1.5% | -18.2% | -25.3%
COc1cc(/C=C/c2sc3ccccc3[n+]2CCCS(=O)(=O)[O-])ccc1O | 1.9 | -13.4% | -10.8% | ? | ?
CCC(=O)c1ccc(OCC(=O)OCC(=O)Nc2cccc(S(=O)(=O)N3CCOCC3)c2)cc1 | 0.2 | 12.5% | 4.5% | 0.5% | 2.9%
COc1ccccc1-c1c(C)nn2c(N3CCOCC3)cc(C)nc12 | 30.1 | -2.6% | 1.7% | -1.0% | 18.9%
Cc1noc2ncnc(NCc3cccc(Cl)c3)c12 | nt | nt | nt | 16.4µM* | 18.4µM*
C=CC[n+]1c(/C=C2\C=Cc3cc(C)ccc3N2CC)ccc2ccccc21 | -88.1* | 13µM* | ? | 0.184µM* | 0.0731µM*
CS(=O)(=O)c1ccc(C(=O)OCC(=O)Nc2cccnc2Cl)cc1[N+](=O)[O-] | -96.1* | ? | -27.9% | 6.51µM* | 8.2µM*
C=C(C)CN(CC)c1nc(N)c2c(N)nc3c(c2c1C#N)CC(=O)N3C12CC3CC(CC(C3)C1)C2 | -60.0* | -18.9% | -29.5% | 3.26µM* | 3.26µM*
C=C(C)COc1ccc(-c2ncncc2-c2ccccc2)c(O)c1 | ? | -14.1% | 3.7% | -9.4% | 3.0%
c1ccc(COc2ncnc3c2ncn3CCCNCCN2CCOCC2)cc1 | 13.8 | -2.4% | 5.4% | 33.5% | 4.1%
Cc1csc(NC(=O)CSc2nnc(CCNC(=O)c3cccs3)n2C)n1 | 79.2 | 2.9% | 14.8% | -6.3% | -4.9%
N#C/C(=N\Nc1ccccc1[N+](=O)[O-])C(=N)N1CCCCC1 | 1.4 | 2.1% | -12.8% | 5.8µM* | 5.8µM*
CCOc1ccc(C(c2c(O)cc(C)n(CCOC)c2=O)N2CCN(c3ccc(F)cc3)CC2)cc1 (centres undefined) | nt | nt | nt | -21.4% | ?
Cc1occc1C(=O)N/N=C/c1ccc(Cl)c([N+](=O)[O-])c1 | -72.1* | -0.8% | -5.0% | ? | ?
CCc1ccc(C(=O)NNc2ccc(F)cc2F)cc1 | -6.5 | -9.9% | -5.4% | -29.7% | -7.0%
Clc1ccc(-c2cc(COc3ccccc3)on2)cc1 | 30.6 | 28.9% | 28.9% | -5.7% | -21.1%
CCCc1cc(CN2CCOCC2)c(O)c(CN2CCOCC2)c1O | ? | ? | 13.0% | 14.6µM* | 18.4µM*
O=S1(=O)CCOC[C@H](Cc2ccccc2)N1Cc1cccc(Cl)c1 | -3.5 | -4.5% | 0.1% | ? | -24.7%
Cc1cc(-n2c(C)cc(C(=O)COc3ccc4ccc(=O)oc4c3)c2C)no1 | -7.6 | -1.0% | -5.1% | ? | ?
Cc1nc(NC(=O)COC(=O)c2cc3c(s2)CCC(C)C3)c(Cl)cc1Cl (centres undefined) | 13.0 | ? | 15.0% | 10.0% | -3.8%
COc1ccc(O)c(-c2cc(-c3cccs3)[nH]n2)c1 | 0.5 | ? | ? | 14.6µM* | ?
NS(=O)(=O)c1ccc(CCNC(=O)COC(=O)c2nc(Cl)ccc2Cl)cc1 | 2.9 | 1.0% | 7.9% | 22.0% | 15.6%
CCOc1cc(C(=O)N=c2sccn2C)cc(Br)c1OC | ? | -5.5% | 14.8% | 18.4µM* | 18.4µM*
O=C(NCc1ccccc1Cl)C1CCC(CNc2nc(=S)[nH]c3ccccc23)CC1 (centres undefined) | 2.7 | 0.7% | -0.1% | ? | 25.9µM*
CCn1c(SC)nnc1C1CCN(CC(=O)Nc2ccccc2N2CCOCC2)CC1 | 9.0 | 19.3% | 4.4% | -24.5% | ?
SMILES | IL-1B inflam inh | HT1080 IDH1KD tx | HT1080-NT tox | TDP1 cell CPT | DT40 TDP1 no CPT
COc1ccccc1NC(=O)CSc1nc2nccnc2c(=O)n1CCc1c[nH]c2ccccc12 | nt | nt | nt | 18.4µM* | 14.6µM*
CCN1C(=O)S/C(=C/c2ccc(Oc3ccc([N+](=O)[O-])cn3)c(OC)c2)C1=O | 13.0 | 2.7% | ? | ? | 13µM*
Cc1ccc(S(=O)(=O)Nc2ccc(NC(=O)c3cccnc3)cc2)cc1 | -14.2 | 2.6% | 9.5% | -2.6% | -11.3%
NS(=O)(=O)c1ccc(CNC(=O)c2cccnc2Cl)cc1 | 3.0 | 13.1% | 8.1% | -2.1% | -18.5%
Cc1ccc(COc2ccc(CNCCCN3CCCCCC3=O)cc2)cc1 | -63.8* | -15.7% | -28.6% | ? | 18.4µM*
CCCCN1CCCc2cc(CN(CCCN3CCOCC3)C(=O)Nc3ccc(OCC)cc3)ccc21 | nt | nt | nt | 18.4µM* | 18.4µM*
CCOC(=O)[C@H]1[C@H]2COc3ccc(Br)cc3[C@@H]2N2C(=O)N(c3ccc(F)cc3)C(=O)[C@@]12C | 30.2 | -3.4% | -9.7% | 18.4µM* | ?
COC(=O)c1cc(Nc2cc(C)nc3ncnn23)cc(C(=O)OC)c1 | 13.5 | 2.6% | 3.7% | -7.7% | -5.2%
CCCCCCCCC/C(=N\O)c1ccccn1 | 61.1 | ? | -29.0% | 23.1µM* | 23.1µM*
COc1ccc(C(=O)N2CCCCC2c2cc(C(=O)NCc3cccnc3)no2)cc1 (centres undefined) | 6.5 | 5.7% | 10.8% | -11.1% | -25.4%
CCCC(=O)Nc1ccc2c(c1)nc(CCN1CCC(C)CC1)n2C | -14.1 | -6.8% | 5.9% | 3.4% | -20.2%
COc1cccc(C(=O)N2c3cc(C)ccc3OCC2C(C)(C)C)c1 (centres undefined) | -2.3 | 16.3% | ? | -3.2% | ?
CCn1c2ccccc2c2cc(C3C(C#N)=C(N)Oc4n[nH]c(COC)c43)ccc21 (centres undefined) | ? | 8.91µM* | 11.2µM* | ? | 25.9µM*
Cc1cc(C)n2nc(C(=O)OCC(=O)NCc3ccccc3)nc2n1 | 14.9 | 2.8% | 7.2% | -0.2% | -3.2%
CCOc1ccc(CCNc2nc3ccccc3n3cnnc23)cc1OCC | 4.9 | -2.8% | -13.0% | ? | 18.4µM*
CCOC(=O)CSc1nc2ccc(NC(=O)COc3ccc(F)cc3)cc2s1 | nt | nt | nt | -0.6% | -18.4%
O=C(O)Cc1sc(NC2CCCCC2)nc1-c1ccc(Cl)cc1 | 9.0 | -15.3% | 3.4% | -26.6% | ?
COc1ccccc1NC(=O)CSc1nc2c(oc3ccccc32)c(=O)n1C | 2.6 | 6.3% | 0.9% | ? | ?
Cc1cccc(-n2c(O)c(C=Nc3cccc(O)c3)c3ccccc3c2=O)n1 | -14.0 | -3.1% | -6.1% | 20.6µM* | ?
COc1ccccc1Nc1ncc(C(=O)N2CCN(Cc3ccc(OC)c(OC)c3OC)CC2)c2ccccc12 | -72.6* | -27.5% | ? | 18.4µM* | ?
Cc1cccc(NC(=O)c2sc(-n3nc(C)c(CCC(C)C)c3C)nc2C)c1C | nt | nt | nt | ? | 20.6µM*
